Compound activity deposited in PubChem by several laboratories.
TWEAK-Fn14 inh – inhibitors of TWEAK-Fn14 interaction signaling; AID 1159606; 2% of 360,000 active; inhibition, % at 10 µM; TWEAK-stimulated Fn14 reporter cells, luciferase luminescence, 8 h; in the data active = inhibition above about 50%
Peg3 prom inh – reduces Peg3 promoter-driven luciferase expression in HeLa | HeLa PEG-Prom luciferase reporter, luminescence, overnight | inhibition, % at 20 µM | 1.7% of 360,000 active;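 active = inhibition of at least 50% at 20 µM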
TROY NFkB inh – blocks TROY-dependent signaling in reporter cells. Q293 LMP1-TROYcd NF-kB luciferase reporter, 4 h. inhibition, % at 10 µM. 0.98% of 360,000 active;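 active = compounds whose plate-normalised and pattern-corrected inhibition of the luciferase reporter signal at the single screening dose is 50% or more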
HIF-2a inh – HIF-2a inhibition; 786-0 RCC cells HIF-2a reporter, luciferase luminescence, overnight; 0.72% of 360,000 active; inhibition, % at 18.8 µM;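 active = inhibition of the luminescence signal of 40% or more relative to plate controls, in a single-dose primary screen at 18.75 µM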
EBV LMP1 NFkB – reduces LMP1-driven NF-kappaB luciferase signal; inhibition, % at 12.5 µM; LMP1-induced NF-kappaB luciferase reporter cells, luminescence; 0.69% of 350,000 active; AID 504558; in the data active = inhibition above about 41%
MITF TRPM1 inh – MITF TRPM1 promoter inhibition in SK-MEL-5 cells; SK-MEL-5 TRPM1 promoter luciferase, 24 h; inhibition, % at 12.5 µM; 0.83% of 330,000 active; AID 488899;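 active = mean inhibition across replicates of 60% or more, whatever share of single replicates reaches that level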
Hits are given with their value; i = inactive; ? = inconclusive; nt = no result given; ! = not active in a repeat. Rows were chosen to be rich in hits. Some 4% of all compounds tested hit in one or more screens of this group.

SMILES	TWEAK-Fn14 inh	Peg3 prom inh	TROY NFkB inh	HIF-2a inh	EBV LMP1 NFkB	MITF TRPM1 inh
Cc1ccc(NCCC(=O)c2cccs2)cc1	i	i	i	i	i	i
COC(=O)/C(=C(/F)Sc1cc(C)c(O)c(C)c1)C(F)(F)F	i	63.2	i	i	i	i
COc1cc2cncc(Cc3ccc(Cl)cc3)c2cc1OC	75	i	58	i	i	i
COc1ccc(-c2cnc(NCc3cc4c(cc3[N+](=O)[O-])OCO4)n2C)cc1	i	i	i	i	66	i
Cc1ccc(Cn2c(=N)n(CC(O)COc3ccccc3)c3ccccc32)cc1 (stereo not given)	i	i	i	i	i	i
Cc1cnn(C(=O)Cn2nc(C(F)F)c(Br)c2C)c1	i	i	67.8	i	i	i
Cc1nnc(N2C(=O)c3cccc4c([N+](=O)[O-])ccc(c34)C2=O)s1	i	i	i	i	i	i
CC1CCN(Cc2nnc(-c3cccc(Br)c3)o2)CC1	i	i	i	i	i	i
Cc1nn(-c2ccccc2)c(C)c1C(=O)OCC(=O)N1c2ccccc2NC(=O)C1(C)C	i	58.7	i	i	i	i
COc1ccc(CCNCC(O)COc2ccc(Cl)cc2)cc1OC (stereo not given)	i	i	i	i	i	i
O=C(NC1CC2CCCC(C1)N2S(=O)(=O)c1ccccc1)c1ccco1 (stereo not given)	i	i	i	i	i	i
Cc1ccc(NC(=O)CSc2nc3ncc(Cl)cc3[nH]2)c(C)c1	i	i	i	i	i	i
Cc1ccccc1-c1nc2cc(N)ccc2o1	i	i	i	i	i	i
CCc1ccc(/C=N/NC(=O)c2ccccn2)cc1	86	i	i	i	49	i
CCOC(=O)c1c(C)n(-c2ccc(C)cc2)c2ccc(O)c(CN(C)C)c12	i	i	i	i	i	i
CC(=NNc1nc2ccccc2o1)c1cc2ccccc2cn1	i	89	i	i	57	i
COC(=O)c1c(-c2cccc3ccccc23)csc1NC(=O)Cc1ccc(OC)c(OC)c1	74.8	i	i	i	i	i
COc1ccc(/C=C/c2ccc3cccc(O)c3n2)cc1Br	72	i	54	i	i	i
Cc1cc(C(=O)COc2cccnc2[N+](=O)[O-])c(C)n1-c1ccccc1F	i	i	i	50	?	i
COc1ccc(S(=O)(=O)N2CCCC(C(=O)NCC3CCCO3)C2)cc1C (stereo not given)	93	i	i	i	i	i
CC(C)Nc1nc(NCc2ccccc2)c2sccc2n1	i	i	57	i	nt	nt
COc1cc(NC(=O)c2cnc(N)s2)cc(C(=O)Nc2cccc(C(F)(F)F)c2)c1	i	i	i	i	i	nt
c1ccc(-c2noc(-c3cccnc3)n2)nc1	i	i	i	i	i	i
O=C(Nc1ccc2c(c1)OCCO2)c1ccc2nccnc2c1	70.2	i	i	i	i	i
NC(=O)CC(NC(=O)Cc1ccc(Br)cc1)c1ccc(NC2CCCCCCC2)c([N+](=O)[O-])c1 (stereo not given)	i	i	i	i	i	i
SMILES	TWEAK-Fn14 inh	Peg3 prom inh	TROY NFkB inh	HIF-2a inh	EBV LMP1 NFkB	MITF TRPM1 inh
COCCCC/C(=N\OCCN)c1ccc(C(F)(F)F)cc1	i	i	i	i	68.3!	i
O=c1[nH]c(-c2ccccc2F)nc2c1sc(=S)n2Cc1ccccc1	60.8	i	58.1	i	i	i
CN1C2C(Br)CCCCN2c2ccc(F)cc2S1(=O)=O (stereo not given)	i	i	i	i	i	nt
C/C(N)=C(/C#N)C(=O)CSc1nnc(-c2ccccc2Br)o1	73.5	i	i	i	i	i
c1ccc(-c2cc3nc(NCC4CC4)nc(NCC4CCCCC4)c3s2)cc1	56	93	i	i	nt	nt
O=[N+]([O-])c1cc(Cl)c2cccnc2c1O	i	i	i	i	i	i
COc1ccc(S(=O)(=O)N2CCC(C(=O)N[C@@H](C)C(=O)NCc3cccnc3)CC2)cc1	i	i	i	i	i	nt
O=C(Nc1nnc([C@H]2C[C@H](O)[C@@H](CO)O2)s1)c1cccc(C(F)(F)F)c1	i	i	i	i	nt	nt
